Experiments:
Experiment in all cases: DAPPL (digital affinity profiling via proximity ligation, sequencing); 10 mM Tris-HCl pH 7.5, 50 mM NaCl, 1 mM DTT, 4% glycerol, room temperature, 30 min; GST-TFs on glutathione beads, 16-mer random dsDNA library, 0.1% formaldehyde crosslink after washing; high values mean tight binding
Details in all cases: protein: recombinant; tags: N-terminal GST; dsDNA, one strand shown
FLI1 = biological target: T1, FLI1 (Homo sapiens, UniProt Q01543 1-452)
T1 sequence: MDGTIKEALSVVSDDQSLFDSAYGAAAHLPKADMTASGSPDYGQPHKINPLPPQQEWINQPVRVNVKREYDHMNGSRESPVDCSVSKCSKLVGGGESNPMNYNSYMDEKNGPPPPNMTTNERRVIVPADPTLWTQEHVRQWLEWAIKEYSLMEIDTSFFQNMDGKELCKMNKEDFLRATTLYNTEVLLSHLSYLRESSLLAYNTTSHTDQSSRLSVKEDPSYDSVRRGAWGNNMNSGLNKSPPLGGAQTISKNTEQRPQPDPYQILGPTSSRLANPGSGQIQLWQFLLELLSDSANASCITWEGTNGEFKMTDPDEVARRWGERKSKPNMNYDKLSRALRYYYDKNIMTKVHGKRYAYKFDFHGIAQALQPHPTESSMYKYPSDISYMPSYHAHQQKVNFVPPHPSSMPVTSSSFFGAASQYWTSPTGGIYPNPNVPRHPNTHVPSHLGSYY
Procedure, shortened: (§1)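 A tag-only sample was pooled with DNA-barcoded human transcription factors that had been expressed in yeast as GST fusions and captured on glutathione beads. The pools were incubated for 30 min at room temperature with 200 nmole of a random double-stranded 16-mer DNA library in Tris/NaCl/DTT/glycerol buffer, then washed, crosslinked with 0.1% formaldehyde, proximity-ligated (BsaI/T4 ligase, 1 h, 37 °C), PCR-amplified and sequenced on an Illumina NextSeq500. Binding signal is each hexamer's read frequency for a factor divided by its frequency for the tag-only sample.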

ELK1 = biological target: T2, ELK1 (Homo sapiens, UniProt P19419 1-428)
T2 sequence: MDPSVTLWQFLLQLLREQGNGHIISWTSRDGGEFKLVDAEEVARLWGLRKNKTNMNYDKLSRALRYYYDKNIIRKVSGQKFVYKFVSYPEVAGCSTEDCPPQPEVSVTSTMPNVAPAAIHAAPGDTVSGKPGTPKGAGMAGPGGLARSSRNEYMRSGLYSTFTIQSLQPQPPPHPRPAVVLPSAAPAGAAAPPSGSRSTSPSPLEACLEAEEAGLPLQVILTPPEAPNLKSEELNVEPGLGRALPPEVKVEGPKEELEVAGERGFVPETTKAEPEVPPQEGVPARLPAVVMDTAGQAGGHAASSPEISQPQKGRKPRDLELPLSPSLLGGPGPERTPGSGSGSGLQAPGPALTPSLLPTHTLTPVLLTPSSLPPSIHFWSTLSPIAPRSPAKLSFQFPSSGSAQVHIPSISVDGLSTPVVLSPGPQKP
Procedure, shortened: as §1

GABPA = biological target: T3, GABPA (Homo sapiens, UniProt Q06546 1-454)
T3 sequence: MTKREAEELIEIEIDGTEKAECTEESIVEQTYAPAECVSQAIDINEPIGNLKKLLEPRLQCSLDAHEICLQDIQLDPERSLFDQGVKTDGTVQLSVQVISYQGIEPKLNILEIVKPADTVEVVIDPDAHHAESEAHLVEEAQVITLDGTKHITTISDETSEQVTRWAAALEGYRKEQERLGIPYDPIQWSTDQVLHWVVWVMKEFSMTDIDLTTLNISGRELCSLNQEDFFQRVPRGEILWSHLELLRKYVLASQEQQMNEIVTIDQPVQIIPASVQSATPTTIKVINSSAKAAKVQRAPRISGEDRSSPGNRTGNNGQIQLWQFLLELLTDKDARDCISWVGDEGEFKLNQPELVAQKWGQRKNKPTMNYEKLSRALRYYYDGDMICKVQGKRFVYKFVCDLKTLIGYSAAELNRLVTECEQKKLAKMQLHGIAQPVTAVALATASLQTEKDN
Procedure, shortened: as §1

ERG = biological target: T4, ERG (Homo sapiens, UniProt P11308 1-479)
T4 sequence: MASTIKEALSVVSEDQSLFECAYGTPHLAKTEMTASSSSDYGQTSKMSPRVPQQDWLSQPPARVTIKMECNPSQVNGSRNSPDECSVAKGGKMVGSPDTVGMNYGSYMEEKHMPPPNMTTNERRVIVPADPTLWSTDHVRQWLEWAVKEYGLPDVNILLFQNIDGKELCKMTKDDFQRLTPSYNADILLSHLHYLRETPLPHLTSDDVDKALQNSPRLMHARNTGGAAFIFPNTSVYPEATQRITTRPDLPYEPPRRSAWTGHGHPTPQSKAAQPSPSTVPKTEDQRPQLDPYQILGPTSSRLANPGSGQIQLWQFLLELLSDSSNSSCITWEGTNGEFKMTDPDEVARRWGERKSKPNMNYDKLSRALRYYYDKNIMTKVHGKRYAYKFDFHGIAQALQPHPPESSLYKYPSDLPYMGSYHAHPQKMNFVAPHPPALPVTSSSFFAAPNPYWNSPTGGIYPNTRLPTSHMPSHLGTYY
Procedure, shortened: as §1

ELF1 = ELF1 (Homo sapiens, UniProt P32519 1-619)
Sequence of ELF1 (P32519 whole entry): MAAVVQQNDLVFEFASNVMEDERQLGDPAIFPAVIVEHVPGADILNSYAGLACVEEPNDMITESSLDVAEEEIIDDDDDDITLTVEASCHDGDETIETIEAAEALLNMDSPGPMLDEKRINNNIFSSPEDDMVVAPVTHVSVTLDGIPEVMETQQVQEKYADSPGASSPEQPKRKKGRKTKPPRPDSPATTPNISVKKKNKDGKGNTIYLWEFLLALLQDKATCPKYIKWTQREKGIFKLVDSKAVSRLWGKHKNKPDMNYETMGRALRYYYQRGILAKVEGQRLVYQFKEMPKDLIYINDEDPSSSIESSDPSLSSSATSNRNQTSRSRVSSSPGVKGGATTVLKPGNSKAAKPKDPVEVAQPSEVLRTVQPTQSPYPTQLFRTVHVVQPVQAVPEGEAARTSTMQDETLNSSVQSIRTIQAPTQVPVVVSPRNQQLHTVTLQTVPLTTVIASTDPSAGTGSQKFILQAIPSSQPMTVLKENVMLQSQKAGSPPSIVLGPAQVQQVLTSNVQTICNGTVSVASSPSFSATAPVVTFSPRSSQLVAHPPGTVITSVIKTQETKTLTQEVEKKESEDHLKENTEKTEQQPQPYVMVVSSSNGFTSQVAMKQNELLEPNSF
Procedure, shortened: as §1

EHF = biological target: T5, EHF (Homo sapiens, UniProt Q9NZC4 1-300)
T5 sequence: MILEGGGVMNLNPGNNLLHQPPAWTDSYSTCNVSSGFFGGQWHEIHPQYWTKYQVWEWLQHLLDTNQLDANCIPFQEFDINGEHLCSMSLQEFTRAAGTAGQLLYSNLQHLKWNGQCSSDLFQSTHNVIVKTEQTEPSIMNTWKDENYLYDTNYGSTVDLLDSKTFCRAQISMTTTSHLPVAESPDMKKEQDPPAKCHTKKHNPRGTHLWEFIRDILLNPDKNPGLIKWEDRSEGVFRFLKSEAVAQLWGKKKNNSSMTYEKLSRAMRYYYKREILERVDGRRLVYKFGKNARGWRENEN
Procedure, shortened: as §1

SPI1 = SPI1 (Homo sapiens, UniProt P17947 1-270)
Procedure, shortened: as §1

SPIB = SPIB (Homo sapiens, UniProt Q01892 1-262)
Sequence of SPIB (Q01892 whole entry): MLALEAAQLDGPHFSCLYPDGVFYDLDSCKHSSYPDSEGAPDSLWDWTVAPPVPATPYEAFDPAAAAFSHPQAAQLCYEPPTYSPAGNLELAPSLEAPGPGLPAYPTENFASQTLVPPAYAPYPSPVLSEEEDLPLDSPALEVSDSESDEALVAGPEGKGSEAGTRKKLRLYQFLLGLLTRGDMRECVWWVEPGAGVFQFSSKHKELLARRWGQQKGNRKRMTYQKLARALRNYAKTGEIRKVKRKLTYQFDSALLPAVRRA
Procedure, shortened: as §1

ELK3 = biological target: T6, ELK3 (Homo sapiens, UniProt P41970 1-407)
T6 sequence: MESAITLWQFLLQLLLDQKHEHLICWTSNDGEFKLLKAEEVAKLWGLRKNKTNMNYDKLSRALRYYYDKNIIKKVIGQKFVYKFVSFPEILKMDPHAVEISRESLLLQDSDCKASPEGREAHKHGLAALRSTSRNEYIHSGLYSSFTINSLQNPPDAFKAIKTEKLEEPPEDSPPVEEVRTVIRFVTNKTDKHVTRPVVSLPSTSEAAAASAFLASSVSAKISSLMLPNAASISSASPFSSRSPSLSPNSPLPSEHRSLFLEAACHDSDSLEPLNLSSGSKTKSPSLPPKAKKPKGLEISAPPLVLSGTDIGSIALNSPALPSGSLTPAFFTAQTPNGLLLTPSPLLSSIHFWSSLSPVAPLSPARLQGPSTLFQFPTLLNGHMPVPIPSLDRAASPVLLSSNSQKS
Procedure, shortened: as §1

FEV = biological target: T7, FEV (Homo sapiens, UniProt Q99581 1-238)
T7 sequence: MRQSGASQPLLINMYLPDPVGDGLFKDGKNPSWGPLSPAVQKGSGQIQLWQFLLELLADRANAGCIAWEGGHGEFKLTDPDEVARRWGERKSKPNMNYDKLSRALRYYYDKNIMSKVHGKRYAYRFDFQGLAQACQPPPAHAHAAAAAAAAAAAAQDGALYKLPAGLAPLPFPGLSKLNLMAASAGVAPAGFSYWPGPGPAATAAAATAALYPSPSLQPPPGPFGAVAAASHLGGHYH
Procedure, shortened: as §1

ETV5 = ETV5 (Homo sapiens, UniProt P41161 1-510)
Sequence of ETV5 (P41161 whole entry): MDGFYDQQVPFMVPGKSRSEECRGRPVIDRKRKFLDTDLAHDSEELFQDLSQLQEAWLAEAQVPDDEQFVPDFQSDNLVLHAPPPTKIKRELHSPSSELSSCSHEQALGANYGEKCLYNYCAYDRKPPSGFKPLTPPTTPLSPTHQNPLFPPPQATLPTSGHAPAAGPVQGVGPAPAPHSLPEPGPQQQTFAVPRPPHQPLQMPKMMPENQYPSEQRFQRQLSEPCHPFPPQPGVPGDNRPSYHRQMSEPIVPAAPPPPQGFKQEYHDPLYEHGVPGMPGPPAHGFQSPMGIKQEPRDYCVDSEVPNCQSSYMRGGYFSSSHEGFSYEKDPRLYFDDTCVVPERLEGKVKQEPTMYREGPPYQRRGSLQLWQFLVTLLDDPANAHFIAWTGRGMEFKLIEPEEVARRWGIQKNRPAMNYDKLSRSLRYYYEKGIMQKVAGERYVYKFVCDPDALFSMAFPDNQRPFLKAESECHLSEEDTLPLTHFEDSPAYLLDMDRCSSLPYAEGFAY
Procedure, shortened: as §1

SPIC = biological target: T8, SPIC (Homo sapiens, UniProt Q8N5J4 1-248)
T8 sequence: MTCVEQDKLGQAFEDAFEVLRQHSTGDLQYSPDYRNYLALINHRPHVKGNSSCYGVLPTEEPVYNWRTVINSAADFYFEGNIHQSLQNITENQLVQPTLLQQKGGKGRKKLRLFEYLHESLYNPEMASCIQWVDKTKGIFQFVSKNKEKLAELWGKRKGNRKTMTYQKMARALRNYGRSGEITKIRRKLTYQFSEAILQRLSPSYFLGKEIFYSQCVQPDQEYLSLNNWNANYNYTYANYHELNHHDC
Procedure, shortened: as §1

ELF4 = ELF4 (Homo sapiens, UniProt Q99607 1-663)
Sequence of ELF4 (Q99607 whole entry): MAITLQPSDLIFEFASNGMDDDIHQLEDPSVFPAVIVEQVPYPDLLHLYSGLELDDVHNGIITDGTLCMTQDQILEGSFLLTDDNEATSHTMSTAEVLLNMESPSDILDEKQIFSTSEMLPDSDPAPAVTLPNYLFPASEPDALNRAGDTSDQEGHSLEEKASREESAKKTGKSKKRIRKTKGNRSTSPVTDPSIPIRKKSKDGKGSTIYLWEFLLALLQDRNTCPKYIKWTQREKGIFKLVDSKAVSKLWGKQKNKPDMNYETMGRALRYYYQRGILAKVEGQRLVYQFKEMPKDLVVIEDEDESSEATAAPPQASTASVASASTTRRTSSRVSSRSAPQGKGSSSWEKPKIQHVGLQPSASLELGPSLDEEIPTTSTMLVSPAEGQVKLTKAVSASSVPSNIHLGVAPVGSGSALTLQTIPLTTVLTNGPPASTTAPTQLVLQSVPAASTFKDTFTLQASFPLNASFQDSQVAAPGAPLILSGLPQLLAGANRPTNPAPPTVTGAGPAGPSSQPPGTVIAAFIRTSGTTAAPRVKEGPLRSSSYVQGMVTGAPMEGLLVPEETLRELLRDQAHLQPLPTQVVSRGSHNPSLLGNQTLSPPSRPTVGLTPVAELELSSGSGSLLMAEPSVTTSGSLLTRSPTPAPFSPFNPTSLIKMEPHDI
Procedure, shortened: as §1

ELK4 = biological target: T9, ELK4 (Homo sapiens, UniProt P28324-2 1-405)
T9 sequence: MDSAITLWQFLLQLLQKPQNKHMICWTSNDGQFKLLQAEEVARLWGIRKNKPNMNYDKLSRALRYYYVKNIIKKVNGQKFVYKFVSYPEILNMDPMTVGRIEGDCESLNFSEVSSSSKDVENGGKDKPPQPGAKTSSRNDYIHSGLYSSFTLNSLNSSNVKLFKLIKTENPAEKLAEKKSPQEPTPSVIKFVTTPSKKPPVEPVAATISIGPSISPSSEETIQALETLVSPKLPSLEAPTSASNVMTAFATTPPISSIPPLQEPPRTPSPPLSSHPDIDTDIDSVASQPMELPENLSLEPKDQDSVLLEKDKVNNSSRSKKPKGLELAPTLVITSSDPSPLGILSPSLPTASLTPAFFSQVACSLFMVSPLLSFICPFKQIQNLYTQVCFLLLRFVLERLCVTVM
Procedure, shortened: as §1

ETV2 = biological target: T10, ETV2 (Homo sapiens, UniProt O00321 1-342)
T10 sequence: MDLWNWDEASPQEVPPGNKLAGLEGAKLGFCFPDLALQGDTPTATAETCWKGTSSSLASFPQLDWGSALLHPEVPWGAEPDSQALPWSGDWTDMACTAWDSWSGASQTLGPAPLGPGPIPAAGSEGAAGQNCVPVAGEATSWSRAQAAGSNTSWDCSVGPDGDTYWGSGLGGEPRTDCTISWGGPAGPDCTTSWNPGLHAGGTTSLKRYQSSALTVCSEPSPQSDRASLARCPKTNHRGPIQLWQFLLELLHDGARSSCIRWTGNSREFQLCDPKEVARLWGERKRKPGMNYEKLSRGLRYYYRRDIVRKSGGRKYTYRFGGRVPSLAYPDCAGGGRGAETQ
Procedure, shortened: as §1

ELF3 = biological target: T11, ELF3 (Homo sapiens, UniProt P78545 1-371)
T11 sequence: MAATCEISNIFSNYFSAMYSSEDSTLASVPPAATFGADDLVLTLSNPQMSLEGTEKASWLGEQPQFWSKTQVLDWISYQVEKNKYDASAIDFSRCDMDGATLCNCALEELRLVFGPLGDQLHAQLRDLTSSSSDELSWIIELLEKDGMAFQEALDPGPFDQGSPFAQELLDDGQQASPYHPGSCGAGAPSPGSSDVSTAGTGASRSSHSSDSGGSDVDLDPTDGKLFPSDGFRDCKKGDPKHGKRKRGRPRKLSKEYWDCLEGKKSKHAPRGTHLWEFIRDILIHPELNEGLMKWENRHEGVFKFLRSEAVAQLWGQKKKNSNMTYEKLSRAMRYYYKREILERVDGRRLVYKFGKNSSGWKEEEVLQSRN
Procedure, shortened: as §1

CRX = CRX (Homo sapiens, UniProt O43186 1-299)
Sequence of CRX (O43186 whole entry): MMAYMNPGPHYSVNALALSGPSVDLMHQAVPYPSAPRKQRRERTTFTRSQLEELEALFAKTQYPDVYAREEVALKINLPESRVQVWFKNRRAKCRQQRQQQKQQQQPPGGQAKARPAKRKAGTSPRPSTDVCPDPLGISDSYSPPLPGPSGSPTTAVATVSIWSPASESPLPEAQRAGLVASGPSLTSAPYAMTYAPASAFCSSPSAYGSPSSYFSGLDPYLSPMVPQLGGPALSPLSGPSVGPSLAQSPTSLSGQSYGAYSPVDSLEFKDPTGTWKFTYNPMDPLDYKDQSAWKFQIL
Procedure, shortened: as §1

ETV1 = ETV1 (Homo sapiens, UniProt P50549 1-477)
Sequence of ETV1 (P50549 whole entry): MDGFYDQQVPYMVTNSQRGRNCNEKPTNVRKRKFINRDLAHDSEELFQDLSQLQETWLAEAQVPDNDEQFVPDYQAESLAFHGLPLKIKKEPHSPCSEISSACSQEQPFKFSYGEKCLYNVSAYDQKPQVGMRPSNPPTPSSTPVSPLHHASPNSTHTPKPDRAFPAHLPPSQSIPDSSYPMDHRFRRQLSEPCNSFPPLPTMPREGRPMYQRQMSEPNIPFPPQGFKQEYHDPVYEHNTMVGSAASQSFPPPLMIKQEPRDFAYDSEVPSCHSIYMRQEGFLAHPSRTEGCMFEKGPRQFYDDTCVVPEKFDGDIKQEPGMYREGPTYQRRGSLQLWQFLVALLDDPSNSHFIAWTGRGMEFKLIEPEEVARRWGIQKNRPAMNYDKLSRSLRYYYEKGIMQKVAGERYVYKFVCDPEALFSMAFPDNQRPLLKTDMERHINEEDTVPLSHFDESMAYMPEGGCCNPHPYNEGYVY
Procedure, shortened: as §1

Sequence	binding signal (FLI1)	binding signal (ELK1)	binding signal (GABPA)	binding signal (ERG)	binding signal (ELF1)	binding signal (EHF)	binding signal (SPI1)	binding signal (SPIB)	binding signal (ELK3)	binding signal (FEV)	binding signal (ETV5)	binding signal (SPIC)	binding signal (ELF4)	binding signal (ELK4)	binding signal (ETV2)	binding signal (ELF3)	binding signal (CRX)	binding signal (ETV1)
GATATC	1.55 fold enrichment (6-mer frequency, TF over GST control)	1.6 fold enrichment (6-mer frequency, TF over GST control)	1.37 fold enrichment (6-mer frequency, TF over GST control)	1.9 fold enrichment (6-mer frequency, TF over GST control)	1.46 fold enrichment (6-mer frequency, TF over GST control)	1.44 fold enrichment (6-mer frequency, TF over GST control)	1.4 fold enrichment (6-mer frequency, TF over GST control)	1.58 fold enrichment (6-mer frequency, TF over GST control)	1.51 fold enrichment (6-mer frequency, TF over GST control)	4.01 fold enrichment (6-mer frequency, TF over GST control)	1.6 fold enrichment (6-mer frequency, TF over GST control)	1.41 fold enrichment (6-mer frequency, TF over GST control)	1.34 fold enrichment (6-mer frequency, TF over GST control)	1.49 fold enrichment (6-mer frequency, TF over GST control)	1.51 fold enrichment (6-mer frequency, TF over GST control)	1.59 fold enrichment (6-mer frequency, TF over GST control)	1.02 fold enrichment (6-mer frequency, TF over GST control)	1.51 fold enrichment (6-mer frequency, TF over GST control)
GCCTCC	1.29 fold enrichment (6-mer frequency, TF over GST control)	1.34 fold enrichment (6-mer frequency, TF over GST control)	1.23 fold enrichment (6-mer frequency, TF over GST control)	1.33 fold enrichment (6-mer frequency, TF over GST control)	1.27 fold enrichment (6-mer frequency, TF over GST control)	1.31 fold enrichment (6-mer frequency, TF over GST control)	1.38 fold enrichment (6-mer frequency, TF over GST control)	1.29 fold enrichment (6-mer frequency, TF over GST control)	1.33 fold enrichment (6-mer frequency, TF over GST control)	1.32 fold enrichment (6-mer frequency, TF over GST control)	1.31 fold enrichment (6-mer frequency, TF over GST control)	1.38 fold enrichment (6-mer frequency, TF over GST control)	1.34 fold enrichment (6-mer frequency, TF over GST control)	1.22 fold enrichment (6-mer frequency, TF over GST control)	1.29 fold enrichment (6-mer frequency, TF over GST control)	1.24 fold enrichment (6-mer frequency, TF over GST control)	1.03 fold enrichment (6-mer frequency, TF over GST control)	1.25 fold enrichment (6-mer frequency, TF over GST control)

— publication PMC7862700, “An all-to-all approach to the identification of sequence-specific readers for epigenetic DNA modifications on cytosine”
